Results on 3 molecules are retold here after ChEMBL document CHEMBL1961873, “Compounds: GSK PKIS; Assays: Nanosyn kinase panel” (2012).

Experiment [1] has as its target T1, Serine/threonine-protein kinase D2 (Homo sapiens) (UniProt Q9BZL6).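 Note: mean value of PRKD2 inhibition, from the GSK PKIS screening panel.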
T1 sequence (whole entry): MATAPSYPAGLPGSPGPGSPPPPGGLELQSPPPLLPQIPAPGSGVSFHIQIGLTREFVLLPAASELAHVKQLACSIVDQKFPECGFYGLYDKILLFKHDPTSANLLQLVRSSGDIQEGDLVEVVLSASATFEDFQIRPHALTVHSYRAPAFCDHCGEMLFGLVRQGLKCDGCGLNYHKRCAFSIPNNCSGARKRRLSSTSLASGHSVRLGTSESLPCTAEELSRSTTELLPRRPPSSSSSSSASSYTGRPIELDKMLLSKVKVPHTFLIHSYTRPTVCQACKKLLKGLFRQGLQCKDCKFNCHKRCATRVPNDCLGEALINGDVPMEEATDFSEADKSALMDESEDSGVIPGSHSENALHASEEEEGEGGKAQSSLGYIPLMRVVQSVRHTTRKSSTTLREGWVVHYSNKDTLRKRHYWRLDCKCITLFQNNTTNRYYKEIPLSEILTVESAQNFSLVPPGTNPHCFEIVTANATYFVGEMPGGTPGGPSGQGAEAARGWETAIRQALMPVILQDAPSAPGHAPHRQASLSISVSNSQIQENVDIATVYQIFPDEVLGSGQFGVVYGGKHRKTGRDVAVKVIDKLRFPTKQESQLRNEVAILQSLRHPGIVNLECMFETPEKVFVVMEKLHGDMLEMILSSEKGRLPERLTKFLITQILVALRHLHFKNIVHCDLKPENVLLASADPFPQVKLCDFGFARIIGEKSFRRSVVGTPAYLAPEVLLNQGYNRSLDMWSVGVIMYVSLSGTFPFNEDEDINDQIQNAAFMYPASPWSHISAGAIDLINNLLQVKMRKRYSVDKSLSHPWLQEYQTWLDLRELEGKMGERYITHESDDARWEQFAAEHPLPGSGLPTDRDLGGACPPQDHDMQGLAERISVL
As to conditions: at 1 µM.

In experiment [2] the target is T2, Serine/threonine-protein kinase D3 (Homo sapiens) (UniProt O94806).
T2 sequence (whole entry): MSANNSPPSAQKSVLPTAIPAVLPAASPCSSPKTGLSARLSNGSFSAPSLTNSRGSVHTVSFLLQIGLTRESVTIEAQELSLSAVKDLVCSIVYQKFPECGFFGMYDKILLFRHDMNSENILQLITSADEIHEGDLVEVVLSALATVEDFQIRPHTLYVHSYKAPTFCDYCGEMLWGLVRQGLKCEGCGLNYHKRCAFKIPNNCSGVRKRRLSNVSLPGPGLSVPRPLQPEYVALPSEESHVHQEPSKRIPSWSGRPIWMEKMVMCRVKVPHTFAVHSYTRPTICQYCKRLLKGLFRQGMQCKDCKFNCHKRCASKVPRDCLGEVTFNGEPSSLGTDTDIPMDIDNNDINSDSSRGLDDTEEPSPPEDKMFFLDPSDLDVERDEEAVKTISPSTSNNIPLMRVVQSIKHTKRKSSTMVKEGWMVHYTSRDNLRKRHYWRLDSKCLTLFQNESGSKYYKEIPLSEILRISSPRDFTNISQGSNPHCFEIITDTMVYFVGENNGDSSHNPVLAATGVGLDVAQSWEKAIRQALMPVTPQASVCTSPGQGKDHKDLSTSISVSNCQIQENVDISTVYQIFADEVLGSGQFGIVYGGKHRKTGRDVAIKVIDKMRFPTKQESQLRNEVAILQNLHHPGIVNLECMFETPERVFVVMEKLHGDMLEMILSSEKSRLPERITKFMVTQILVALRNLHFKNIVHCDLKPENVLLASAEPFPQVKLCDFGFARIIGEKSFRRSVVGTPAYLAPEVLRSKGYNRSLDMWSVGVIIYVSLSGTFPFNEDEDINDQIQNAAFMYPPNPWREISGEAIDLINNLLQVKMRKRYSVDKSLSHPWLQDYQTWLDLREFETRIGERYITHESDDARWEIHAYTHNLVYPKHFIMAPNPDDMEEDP
As to conditions: at 0.1 µM.

For experiment [3], the target named is T2, Serine/threonine-protein kinase D3 (Homo sapiens). The following applies: at 1 µM.
Experiment [4] has as its target T3, cGMP-dependent protein kinase 1 (Homo sapiens) (UniProt Q13976).
T3 sequence (whole entry): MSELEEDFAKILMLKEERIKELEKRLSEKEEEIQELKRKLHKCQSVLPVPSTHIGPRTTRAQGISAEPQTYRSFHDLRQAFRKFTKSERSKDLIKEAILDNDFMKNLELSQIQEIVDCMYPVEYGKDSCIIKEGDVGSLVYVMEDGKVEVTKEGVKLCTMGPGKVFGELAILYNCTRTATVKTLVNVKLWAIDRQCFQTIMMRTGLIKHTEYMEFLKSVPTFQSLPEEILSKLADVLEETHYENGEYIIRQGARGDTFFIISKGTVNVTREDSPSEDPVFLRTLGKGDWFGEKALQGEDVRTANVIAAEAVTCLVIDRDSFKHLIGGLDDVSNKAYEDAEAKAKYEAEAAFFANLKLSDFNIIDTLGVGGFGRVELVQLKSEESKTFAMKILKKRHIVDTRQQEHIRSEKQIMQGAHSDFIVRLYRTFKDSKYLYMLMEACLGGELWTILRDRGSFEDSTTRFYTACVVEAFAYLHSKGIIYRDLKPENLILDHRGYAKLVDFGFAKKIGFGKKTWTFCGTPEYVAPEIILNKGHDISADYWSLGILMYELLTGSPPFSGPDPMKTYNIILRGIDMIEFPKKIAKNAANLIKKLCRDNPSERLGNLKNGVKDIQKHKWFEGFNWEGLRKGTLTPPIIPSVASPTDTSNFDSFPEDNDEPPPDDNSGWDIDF
The following applies: at 0.1 µM.

Experiment [5] deals with T3, cGMP-dependent protein kinase 1 (Homo sapiens). The following applies: at 1 µM.
Experiment [6] concerns the target T4, cGMP-dependent protein kinase 2 (Homo sapiens) (UniProt Q13237).
T4 sequence (whole entry): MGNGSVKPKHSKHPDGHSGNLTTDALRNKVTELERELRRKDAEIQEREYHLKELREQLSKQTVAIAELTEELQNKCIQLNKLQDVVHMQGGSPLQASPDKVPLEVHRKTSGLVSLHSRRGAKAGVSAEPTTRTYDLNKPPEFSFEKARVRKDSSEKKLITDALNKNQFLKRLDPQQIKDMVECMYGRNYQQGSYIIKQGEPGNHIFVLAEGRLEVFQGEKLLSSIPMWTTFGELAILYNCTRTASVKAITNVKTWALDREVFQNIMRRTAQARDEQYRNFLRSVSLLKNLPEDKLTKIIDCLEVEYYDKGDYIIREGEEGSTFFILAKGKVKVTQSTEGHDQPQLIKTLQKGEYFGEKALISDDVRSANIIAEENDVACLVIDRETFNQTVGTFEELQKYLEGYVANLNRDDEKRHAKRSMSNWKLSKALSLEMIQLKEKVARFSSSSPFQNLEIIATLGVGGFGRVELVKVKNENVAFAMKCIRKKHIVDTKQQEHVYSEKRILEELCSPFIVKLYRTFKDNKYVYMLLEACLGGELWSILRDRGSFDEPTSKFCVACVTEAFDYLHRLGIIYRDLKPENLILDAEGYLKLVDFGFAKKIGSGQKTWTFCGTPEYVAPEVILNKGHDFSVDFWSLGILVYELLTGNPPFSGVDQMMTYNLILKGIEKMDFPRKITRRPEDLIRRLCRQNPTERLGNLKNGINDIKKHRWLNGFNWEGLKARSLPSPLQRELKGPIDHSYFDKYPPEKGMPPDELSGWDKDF
As to conditions: at 0.1 µM.

The target of experiment [7] is T4, cGMP-dependent protein kinase 2 (Homo sapiens). As to conditions: at 1 µM.
Experiment [8] deals with T5, cAMP-dependent protein kinase catalytic subunit PRKX (Homo sapiens) (UniProt P51817).
T5 sequence (whole entry): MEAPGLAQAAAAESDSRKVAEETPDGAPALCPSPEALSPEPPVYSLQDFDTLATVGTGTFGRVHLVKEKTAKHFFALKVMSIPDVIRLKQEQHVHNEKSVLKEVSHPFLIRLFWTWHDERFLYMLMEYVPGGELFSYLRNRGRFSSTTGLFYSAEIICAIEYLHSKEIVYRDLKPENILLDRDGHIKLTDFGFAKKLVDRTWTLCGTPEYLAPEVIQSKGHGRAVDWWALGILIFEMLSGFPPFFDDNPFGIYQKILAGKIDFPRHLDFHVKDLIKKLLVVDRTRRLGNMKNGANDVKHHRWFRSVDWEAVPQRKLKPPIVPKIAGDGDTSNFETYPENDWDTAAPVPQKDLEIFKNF
The following applies: at 0.1 µM.

The target in experiment [9] is T5, cAMP-dependent protein kinase catalytic subunit PRKX (Homo sapiens). As to conditions: at 1 µM.
Experiment [10] addresses Rho-associated protein kinase 1 (Homo sapiens) (UniProt Q13464). As to conditions: at 0.1 µM.
Experiment [11] shares this target. As to conditions: at 1 µM.
Experiment [12] concerns the target Rho-associated protein kinase 2 (Homo sapiens) (UniProt O75116). As to conditions: at 0.1 µM.
For experiment [13] the target is unchanged. As to conditions: at 1 µM.
For experiment [14], the target named is Ribosomal protein S6 kinase alpha-1 (Homo sapiens) (UniProt Q15418). The following applies: at 0.1 µM.
For experiment [15] the target is unchanged. As to conditions: at 1 µM.
Experiment [16] deals with Ribosomal protein S6 kinase alpha-3 (Homo sapiens) (UniProt P51812). As to conditions: at 0.1 µM.
For experiment [17] the target is unchanged. As to conditions: at 1 µM.
Experiment [18] has as its target Ribosomal protein S6 kinase alpha-2 (Homo sapiens) (UniProt Q15349). As to conditions: at 0.1 µM.
Experiment [19] has the same target. As to conditions: at 1 µM.
In experiment [20] the target is Ribosomal protein S6 kinase alpha-6 (Homo sapiens) (UniProt Q9UK32). The following applies: at 0.1 µM.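 Note: reported value is the mean inhibition of RSK4, from the GSK PKIS kinase inhibitor screen.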
Chain of Ribosomal protein S6 kinase alpha-6 (Homo sapiens) (Q9UK32 whole entry): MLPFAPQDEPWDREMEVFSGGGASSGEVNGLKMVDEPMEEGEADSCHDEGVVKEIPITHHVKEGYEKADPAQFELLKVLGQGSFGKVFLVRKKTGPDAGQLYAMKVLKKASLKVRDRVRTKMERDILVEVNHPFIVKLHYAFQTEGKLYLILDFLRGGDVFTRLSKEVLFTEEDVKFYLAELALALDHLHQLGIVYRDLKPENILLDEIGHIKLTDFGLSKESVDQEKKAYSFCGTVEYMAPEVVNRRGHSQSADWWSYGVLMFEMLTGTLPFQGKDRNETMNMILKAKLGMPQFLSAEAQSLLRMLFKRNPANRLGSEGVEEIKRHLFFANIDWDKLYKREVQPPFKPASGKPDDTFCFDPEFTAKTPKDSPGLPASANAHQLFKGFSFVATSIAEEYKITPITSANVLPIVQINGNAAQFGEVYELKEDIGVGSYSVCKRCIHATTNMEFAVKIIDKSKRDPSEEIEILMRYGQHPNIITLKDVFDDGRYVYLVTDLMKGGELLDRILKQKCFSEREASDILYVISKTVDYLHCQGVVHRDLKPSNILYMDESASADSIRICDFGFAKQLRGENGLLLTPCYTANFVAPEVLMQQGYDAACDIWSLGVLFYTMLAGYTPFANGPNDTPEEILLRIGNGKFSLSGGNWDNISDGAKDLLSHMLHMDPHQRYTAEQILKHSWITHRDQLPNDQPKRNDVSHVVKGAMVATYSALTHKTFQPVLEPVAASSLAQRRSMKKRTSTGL

Chain of Ribosomal protein S6 kinase alpha-1 (Homo sapiens) (Q15418 whole entry): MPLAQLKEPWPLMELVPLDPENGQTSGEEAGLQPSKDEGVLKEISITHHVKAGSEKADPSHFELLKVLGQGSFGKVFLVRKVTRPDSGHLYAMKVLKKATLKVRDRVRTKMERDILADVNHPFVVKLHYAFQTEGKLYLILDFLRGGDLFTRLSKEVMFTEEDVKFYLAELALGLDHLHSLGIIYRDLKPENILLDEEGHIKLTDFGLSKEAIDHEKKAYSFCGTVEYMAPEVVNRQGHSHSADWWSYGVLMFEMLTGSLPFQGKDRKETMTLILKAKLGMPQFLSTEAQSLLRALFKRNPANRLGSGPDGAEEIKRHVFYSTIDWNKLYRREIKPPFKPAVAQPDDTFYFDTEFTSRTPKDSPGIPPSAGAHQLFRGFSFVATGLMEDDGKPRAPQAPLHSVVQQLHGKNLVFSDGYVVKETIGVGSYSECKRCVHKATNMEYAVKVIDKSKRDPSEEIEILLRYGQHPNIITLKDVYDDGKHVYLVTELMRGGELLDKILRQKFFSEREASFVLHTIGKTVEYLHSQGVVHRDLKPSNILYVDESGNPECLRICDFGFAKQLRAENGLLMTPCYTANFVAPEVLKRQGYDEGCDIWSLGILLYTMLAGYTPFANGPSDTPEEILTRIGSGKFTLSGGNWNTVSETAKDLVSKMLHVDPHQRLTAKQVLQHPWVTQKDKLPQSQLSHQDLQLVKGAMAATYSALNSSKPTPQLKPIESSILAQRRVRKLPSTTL
Chain of Rho-associated protein kinase 1 (Homo sapiens) (Q13464 2-1354 limits assumed): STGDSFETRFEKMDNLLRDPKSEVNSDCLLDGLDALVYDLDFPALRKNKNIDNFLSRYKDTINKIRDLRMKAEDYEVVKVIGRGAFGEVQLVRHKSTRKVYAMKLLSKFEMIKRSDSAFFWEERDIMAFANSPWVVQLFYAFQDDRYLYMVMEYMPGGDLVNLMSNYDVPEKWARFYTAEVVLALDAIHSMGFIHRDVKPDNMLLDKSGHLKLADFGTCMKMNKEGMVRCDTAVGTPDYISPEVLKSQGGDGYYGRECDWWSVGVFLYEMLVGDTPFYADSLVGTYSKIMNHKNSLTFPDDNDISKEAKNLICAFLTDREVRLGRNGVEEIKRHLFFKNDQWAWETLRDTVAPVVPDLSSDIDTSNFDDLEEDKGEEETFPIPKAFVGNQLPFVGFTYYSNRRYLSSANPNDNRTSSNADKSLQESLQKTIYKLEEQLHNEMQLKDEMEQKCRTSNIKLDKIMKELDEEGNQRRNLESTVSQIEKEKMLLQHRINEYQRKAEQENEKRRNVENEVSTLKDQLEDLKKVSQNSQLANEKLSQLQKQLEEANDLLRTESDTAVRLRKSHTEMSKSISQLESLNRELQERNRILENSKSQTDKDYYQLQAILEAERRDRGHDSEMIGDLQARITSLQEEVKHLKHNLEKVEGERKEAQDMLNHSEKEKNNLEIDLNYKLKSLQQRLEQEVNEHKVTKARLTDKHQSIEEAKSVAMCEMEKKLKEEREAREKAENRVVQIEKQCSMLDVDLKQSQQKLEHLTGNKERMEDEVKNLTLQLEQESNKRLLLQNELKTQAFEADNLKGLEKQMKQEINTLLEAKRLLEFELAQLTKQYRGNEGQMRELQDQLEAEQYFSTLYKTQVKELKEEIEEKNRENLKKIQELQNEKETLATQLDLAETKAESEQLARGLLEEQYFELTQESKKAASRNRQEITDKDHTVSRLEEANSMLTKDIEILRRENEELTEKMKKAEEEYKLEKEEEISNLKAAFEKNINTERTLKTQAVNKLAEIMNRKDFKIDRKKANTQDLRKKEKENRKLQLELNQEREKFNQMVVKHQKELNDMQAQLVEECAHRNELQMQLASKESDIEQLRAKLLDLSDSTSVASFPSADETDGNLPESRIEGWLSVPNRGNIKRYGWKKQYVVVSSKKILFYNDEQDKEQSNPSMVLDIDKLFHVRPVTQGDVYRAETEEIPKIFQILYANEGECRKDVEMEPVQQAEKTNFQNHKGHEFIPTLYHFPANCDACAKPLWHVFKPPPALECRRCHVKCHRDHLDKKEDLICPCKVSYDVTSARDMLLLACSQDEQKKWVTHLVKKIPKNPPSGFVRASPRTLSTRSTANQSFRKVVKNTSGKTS
Chain of Ribosomal protein S6 kinase alpha-2 (Homo sapiens) (Q15349 whole entry): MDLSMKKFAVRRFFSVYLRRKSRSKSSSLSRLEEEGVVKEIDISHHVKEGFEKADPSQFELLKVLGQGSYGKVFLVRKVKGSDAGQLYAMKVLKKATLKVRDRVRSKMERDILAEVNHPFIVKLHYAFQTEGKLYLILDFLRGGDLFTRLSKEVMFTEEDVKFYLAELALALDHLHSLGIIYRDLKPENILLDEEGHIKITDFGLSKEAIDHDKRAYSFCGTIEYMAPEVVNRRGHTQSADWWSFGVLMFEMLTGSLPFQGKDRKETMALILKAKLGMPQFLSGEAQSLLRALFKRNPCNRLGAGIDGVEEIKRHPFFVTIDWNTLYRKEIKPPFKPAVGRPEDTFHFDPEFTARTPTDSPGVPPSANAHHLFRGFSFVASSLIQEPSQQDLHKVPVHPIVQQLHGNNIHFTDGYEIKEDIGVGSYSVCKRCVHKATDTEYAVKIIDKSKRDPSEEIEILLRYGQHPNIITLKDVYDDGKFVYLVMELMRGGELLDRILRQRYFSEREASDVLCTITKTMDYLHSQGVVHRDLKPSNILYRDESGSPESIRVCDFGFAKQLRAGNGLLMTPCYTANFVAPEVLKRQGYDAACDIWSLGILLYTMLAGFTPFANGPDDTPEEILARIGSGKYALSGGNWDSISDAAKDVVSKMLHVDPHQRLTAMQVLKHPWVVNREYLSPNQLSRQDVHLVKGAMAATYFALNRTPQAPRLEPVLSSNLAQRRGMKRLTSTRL
Chain of Rho-associated protein kinase 2 (Homo sapiens) (O75116 whole entry, looked up): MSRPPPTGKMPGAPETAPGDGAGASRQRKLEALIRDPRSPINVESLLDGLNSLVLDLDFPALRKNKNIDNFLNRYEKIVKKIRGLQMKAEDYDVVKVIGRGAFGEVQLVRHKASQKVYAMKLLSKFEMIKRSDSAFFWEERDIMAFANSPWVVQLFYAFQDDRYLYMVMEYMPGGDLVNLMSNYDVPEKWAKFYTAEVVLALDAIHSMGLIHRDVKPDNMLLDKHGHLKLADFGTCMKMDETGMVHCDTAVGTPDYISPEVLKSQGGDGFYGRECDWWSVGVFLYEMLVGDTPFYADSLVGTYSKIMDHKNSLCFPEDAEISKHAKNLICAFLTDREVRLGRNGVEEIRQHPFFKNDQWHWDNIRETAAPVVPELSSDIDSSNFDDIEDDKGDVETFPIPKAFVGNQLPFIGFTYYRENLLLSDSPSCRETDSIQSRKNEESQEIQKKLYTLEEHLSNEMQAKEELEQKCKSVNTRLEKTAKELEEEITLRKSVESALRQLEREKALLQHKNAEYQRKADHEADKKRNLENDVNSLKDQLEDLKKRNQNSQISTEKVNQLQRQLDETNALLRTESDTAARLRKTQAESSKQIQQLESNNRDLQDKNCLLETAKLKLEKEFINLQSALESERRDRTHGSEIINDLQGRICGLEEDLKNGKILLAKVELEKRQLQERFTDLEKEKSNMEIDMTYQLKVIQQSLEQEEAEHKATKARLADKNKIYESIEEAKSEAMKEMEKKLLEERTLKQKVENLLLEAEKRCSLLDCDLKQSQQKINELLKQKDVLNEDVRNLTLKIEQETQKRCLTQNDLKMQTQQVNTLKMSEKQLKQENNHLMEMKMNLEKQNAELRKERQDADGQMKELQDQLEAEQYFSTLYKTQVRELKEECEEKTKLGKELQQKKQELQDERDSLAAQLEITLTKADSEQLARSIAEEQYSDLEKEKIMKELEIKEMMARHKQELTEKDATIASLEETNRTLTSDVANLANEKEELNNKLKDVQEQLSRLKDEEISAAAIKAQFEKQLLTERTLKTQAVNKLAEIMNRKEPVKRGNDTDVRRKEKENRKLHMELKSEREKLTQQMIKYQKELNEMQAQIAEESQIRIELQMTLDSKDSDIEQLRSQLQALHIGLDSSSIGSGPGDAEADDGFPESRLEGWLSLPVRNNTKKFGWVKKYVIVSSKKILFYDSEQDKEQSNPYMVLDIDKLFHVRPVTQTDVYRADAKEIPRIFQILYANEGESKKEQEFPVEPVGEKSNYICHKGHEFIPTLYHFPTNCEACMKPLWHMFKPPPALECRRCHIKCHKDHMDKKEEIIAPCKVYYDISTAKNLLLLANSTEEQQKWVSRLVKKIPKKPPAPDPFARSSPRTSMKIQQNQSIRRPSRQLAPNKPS

The inhibition is the change of the read-out against control, counted positive when it falls. On to `COc1cc2ncn(-c3cc(OCc4ccccc4S(C)(=O)=O)c(C#N)s3)c2cc1OC`, for which the inhibition in experiment [1] came out at 4.79%; in [2] it was 4.75%; in experiment [3], 5.43%; in experiment [4] it was 4.3%; in experiment [5], 5.27%; in [6] it was 3.46%. The inhibition in experiment [7] came to 5.2%; in experiment [8], 1.34%; in [9] it was 2.89%; in [10], 3.62%; in [11], 6.5%; in [12], 5.73%. Further, the inhibition stood at 6.61% in experiment [13]; 5.57% in experiment [14]; 14% in experiment [15]; 5.02% in [16]; 13.7% in experiment [17]; 3.37% in [18]. The inhibition worked out at 10.2% in experiment [19] and 3.14% in experiment [20].
Consider `O=C(Nc1ccc(Oc2ccc3[nH]c(NC(=O)c4ccco4)nc3c2)cc1)Nc1cc(C(F)(F)F)ccc1F`, for which the inhibition in experiment [1] is -1.48%; in experiment [2] it was -3.15%; in [3], -1.16%; in [4] it was 1.18%; in experiment [5], 4.28%; in [6] it was 1.74%. Besides, the inhibition was 4.38% in [7]; 4% in experiment [8]; 4.61% in [9]; 3.36% in experiment [10]; 26.5% in [11]; 4.21% in [12]. The inhibition in [13] amounted to 31.3%; in experiment [14], 1.39%; in experiment [15] it was 10.2%; in [16], 1.5%; in experiment [17] it was 6.22%; in experiment [18] it was 5.27%. Moreover, the results for the inhibition in [19] and in experiment [20] were 35.7% and 0.96%, respectively.
`C[C@@H](Oc1cc(-n2cnc3ccc(OCC4CCN(C)CC4)cc32)sc1C(N)=O)c1ccccc1C(F)(F)F`: the inhibition in experiment [1] was 22.1%; in [2], -0.13%; in [3], 16.9%; in [4], -2.23%; in [5] it was 0.25%; in [6], -1.61%. Moreover, the inhibition is 0.31% in [7]; -0.03% in experiment [8]; -1.15% in experiment [9]; 0.29% in experiment [10]; 12% in experiment [11]; 1.51% in experiment [12]. Besides, the inhibition in [13] came to 12%; in experiment [14], 5.1%; in experiment [15], 32.7%; in [16], 11.8%; in experiment [17], 52%; in experiment [18], 3.14%. The inhibition in experiment [19] was found to be 30.9%; in experiment [20] it was 13.2%.
